Measured values taken from PubChem BioAssay AID588517 (NMMLSC, 2011).
Out of some 1,700 compounds screened, about 65 (4%) were called active.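 Rule for the calls: active = fluorescence ratio to DMSO above its plate's cutoff, the plate mean ratio plus 5 SD (cut at about 210% in these data); inactive = the rest.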 Only a sample is shown.

Experiment: compound autofluorescence in empty-vector yeast, confirmation, artefact control for antifungal efflux pump inhibitor project, S. cerevisiae AD/pABC3, flow cytometry, Cherry Pick1 set (AID 588517);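 note: unstained yeast with no Nile Red so the signal is compound autofluorescence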
Conditions: at 10 µM, stronger effect = higher value

Row | SMILES | fluorescence ratio to DMSO
1 | CCOC(=O)CNC(=O)CSc1nnnn1-c1cc(C)ccc1C | 101% (inactive)
2 | CCCCCCCCCCCCCCCC(=O)OC/C=C(C)/C=C/C=C(C)/C=C/C1=C(C)CCCC1(C)C | 106% (inactive)
3 | O=C(Cc1ccccc1)NCC1OCCc2ccccc21 (stereo unspecified) | 109% (inactive)
4 | Cc1ccc(/C=C(\C#N)C(=O)Nc2cccc3ncccc23)o1 | 98.6% (inactive)
5 | CC[n+]1cc(C)ccc1/C=C/c1ccc(N(C)C)cc1 | 1680% (active)
6 | O=C(CCCCCn1c(=O)[nH]c2ccccc2c1=O)NCCc1c[nH]c2ccccc12 | 110% (inactive)
7 | COc1ccc(C(=O)NC2CC(C)(C)Cc3c2cnn3-c2ccccc2)c(OC)c1 (stereo unspecified) | 100% (inactive)
8 | CSCCC(NC(=O)COc1ccccc1)C(=O)OCCOc1ccc(Br)cc1 (stereo unspecified) | 93.4% (inactive)
9 | Cc1ccc2c(c1)NC(=O)[C@@]1(C)[C@@H](c3ccccc3)[C@H]3COc4ccc(Cl)cc4[C@@H]3N1C2=O | 103% (inactive)
10 | C/C(N)=C(/C#N)C(=O)COC(=O)c1cc(-c2cccc(Br)c2)nc2ccccc12 | 110% (inactive)
11 | O=C(/C=C/c1c(Cl)cccc1Cl)NCc1ccccc1 | 98.2% (inactive)
12 | CCCc1nc(N2CCN(C)CC2)c2sc(=S)n(-c3ccccc3)c2n1 | 99.3% (inactive)
13 | Cc1nn(C)cc1N1C(=O)c2cccc3c(N)ccc(c23)C1=O | 111% (inactive)
14 | Cc1ccc(Cn2c(C)nc3c(c2=O)c2nc4ccccc4nc2n3Cc2ccco2)cc1 | 105% (inactive)
15 | O=C1NC(=O)C2C1C(c1ccc([N+](=O)[O-])cc1)=NN2Cc1ccccc1 (stereo unspecified) | 152% (inactive)
16 | CC(C)C(=O)N1CCC2(CC1)Oc1ccc(F)cc1C(=O)C21CC(c2ccccc2)=NO1 (stereo unspecified) | 97.8% (inactive)
17 | C=CCC[C@@H](Cc1ccc(F)cc1)C(=O)OC[C@H](Cc1c[nH]c2ccccc12)NC(=O)[C@@H](CC=C)CC(=O)N(CCO)Cc1ccccc1 | 92.1% (inactive)
18 | CCCCN1C(=O)/C(=C/C=C2/C=Cc3ccccc3N2CC)SC1=S | 68.5% (inactive)
19 | COc1ccccc1CSc1ncc(-c2ccc([N+](=O)[O-])cc2)[nH]1 | 110% (inactive)
20 | CCOc1ccc2nc(Cl)c(C3CC(c4ccccc4)=NN3C(=O)c3cccs3)cc2c1 (stereo unspecified) | 95.5% (inactive)
21 | COc1ccccc1NC(=O)C1CCCN1S(=O)(=O)c1ccc(Cl)cc1 (stereo unspecified) | 108% (inactive)
22 | CCCCOc1ccc(C(=O)NCC(=O)OCC(=O)c2c(N)n(C)c(=O)n(C)c2=O)cc1 | 97.6% (inactive)
23 | COc1ccc(C(=O)C2CCCN(Cc3cccn3-c3ccccn3)C2)c(C)c1 (stereo unspecified) | 109% (inactive)
24 | CSCCC(NS(=O)(=O)c1ccc(C)cc1)C(=O)N1CCCC1 (stereo unspecified) | 90.1% (inactive)
25 | O=S(=O)(c1ccccc1)N1CCc2ccccc21 | 163% (inactive)
26 | O=C(CSc1nnc(-c2cccnc2)n1Cc1ccco1)c1ccc(Cl)c(Cl)c1 | 104% (inactive)

Row | SMILES | fluorescence ratio to DMSO
27 | COc1ccc(C(=O)NC2CCCc3c2cnn3-c2cccc(C)c2C)c(OC)n1 (stereo unspecified) | 92.9% (inactive)
28 | Cc1c(CCOC(=O)CC23CC4CC(CC(C)(C4)C2)C3)sc[n+]1Cc1ccc([N+](=O)[O-])cc1 | 106% (inactive)
29 | O=C(Cn1c(COc2ccccc2)nc2ccccc21)Nc1cc(Cl)c(Cl)cc1Cl | 93.4% (inactive)
30 | COc1ccc(-c2sc3ccccc3c2-c2ccc(OCCN3CCOCC3)cc2)cc1 | 108% (inactive)
31 | CCNc1c(NS(=O)(=O)c2ccc(C3CCCCC3)cc2)c(=O)oc2ccccc12 | 94% (inactive)
32 | CC(/C=N/NC(=O)c1cc(-c2ccc3ccccc3c2)n[nH]1)=C\c1ccco1 | 88.7% (inactive)
33 | O=C(OCc1ccc(-c2ccccc2)cc1)c1cccc(O)c1 | 116% (inactive)
34 | CCOc1ccccc1/C=c1\sc2nc(-c3ccco3)nn2c1=O | 126% (inactive)
35 | COc1cccc(-c2sc3ccc(OC)cc3c2-c2ccc(OCCN3CCCCC3)cc2)c1 | 103% (inactive)
36 | COc1ccc2sc(-c3ccccc3OC)c(-c3ccc(OCCN4CCCC4)cc3)c2c1 | 112% (inactive)
37 | Cc1cc(/C=N/NC(=O)CC2(C)OCCO2)c(C)n1-c1ccc(Cl)c(Cl)c1 | 102% (inactive)
38 | Cc1nc2c(C(=O)NCc3ccc4c(c3)OCO4)c[nH]n2c(=O)c1Cc1ccccc1F | 84.3% (inactive)
39 | CCOc1ccc(/C=C2\SC(=S)N(NC(=O)c3ccncc3)C2=O)cc1OC | 100% (inactive)
40 | O=C(CN1C(=O)C2C3CCC(C3)C2C1=O)Oc1ccc2ccccc2c1 (stereo unspecified) | 107% (inactive)
41 | NNC(=O)COc1ccc(C2SCCS2)cc1 | 85.2% (inactive)
42 | CC(/C=C/c1ccccc1)=N\NC(=O)C1CC1(C)c1ccccc1 (stereo unspecified) | 94.4% (inactive)
43 | CCc1ccc(NC(=O)Cn2ncn3c(cc4ccccc43)c2=O)cc1 | 105% (inactive)
44 | Cc1ccc(OCc2cc(C(=O)N(C)CCc3ccccc3)no2)cc1C | 106% (inactive)
45 | CCn1c(/C=C/c2ccc([N+](=O)[O-])o2)nc2ccccc2c1=O | 431% (active)
46 | CCOC(=O)c1c(NC(=S)NC(=O)c2ccco2)sc2c1CCCC2 | 81.2% (inactive)
47 | CC12CCC(C(=O)N(c3cccc(Cl)c3)C1=O)C2(C)C (stereo unspecified) | 102% (inactive)
48 | Cc1ccc(Cn2nnc3c(=O)[nH]c(C4CCN(S(=O)(=O)/C=C/c5ccccc5)CC4)nc32)cc1 | 110% (inactive)
49 | Cc1oc2cc3oc(=O)ccc3cc2c1C | 104% (inactive)
50 | CCOc1ccc(C2/C(=C(/O)c3ccc4c(c3)CC(C)O4)C(=O)C(=O)N2CCCn2ccnc2)cc1 (stereo unspecified) | 107% (inactive)
51 | COc1ccc(S(=O)(=O)N2CCOC2CNC(=O)C(=O)NCc2ccc(F)cc2)cc1 (stereo unspecified) | 113% (inactive)
52 | Cc1nn(C)cc1C(=O)Nc1ccccc1Br | 85.7% (inactive)

Row | SMILES | fluorescence ratio to DMSO
53 | CC1CCc2c(sc(NC(=O)c3ccc(Cn4cc(Br)cn4)o3)c2C(N)=O)C1 (stereo unspecified) | 100% (inactive)
54 | Cc1ccc(N=C2NC(=O)/C(=C/C=C/c3ccco3)S2)cc1C | 104% (inactive)
55 | O=C(Nc1ccc(NC(=O)c2cccs2)cc1)c1ccc2ccccc2c1 | 109% (inactive)
56 | CN1CCN(S(=O)(=O)c2ccc(NC(=S)NC(=O)C3CC3)cc2)CC1 | 106% (inactive)
57 | CCNC(=O)c1c(O)c2cccc3c2n(c1=O)CC3 | 83.8% (inactive)
58 | CN(C)S(=O)(=O)c1cc(C(=O)Nc2ccn(C)n2)c(Cl)cc1Cl | 93.7% (inactive)
59 | Cc1cc(C)cc(NC(=O)C(OC(=O)c2ccc(O)cc2)c2ccccc2)c1 (stereo unspecified) | 103% (inactive)
60 | C[n+]1ccc(/C=C/c2c[nH]c3ccccc23)cc1 | 385% (active)
61 | O=C(NCc1ccccc1)C(=O)NCC1OCCN1S(=O)(=O)c1ccc(Br)cc1 (stereo unspecified) | 90.8% (inactive)
62 | Cc1csc(NC(=O)c2ccc(-c3ccc(Cl)cc3Cl)o2)n1 | 96.6% (inactive)
63 | CCCCCC(=O)Nc1ccc(C(=O)N/N=C/c2ccc([N+](=O)[O-])cc2)cc1 | 103% (inactive)
64 | Cc1cc(C(=O)Nc2ccc(C)c(S(=O)(=O)N3CCOCC3)c2)c2ccccc2n1 | 91.8% (inactive)
65 | O=C(Cc1ccc(Br)cc1)N1CCN(c2ccccn2)CC1 | 98.2% (inactive)
66 | O=C(CNC(=O)c1ccc(-c2ccccc2)cc1)OCc1ccc(Cl)cc1 | 110% (inactive)
67 | COc1ccc(/C=C(\C#N)c2c[nH]c3ccccc23)cc1 | 106% (inactive)
68 | COc1ccc(C(=O)NC(=S)Nc2ccc(N3CCCC3)cc2)cc1OC | 102% (inactive)
69 | Cc1cccc(NC(=O)COc2ccccc2C)n1 | 95% (inactive)
70 | Cc1ccc2[nH]c3c(=O)n(CC(=O)NCCc4ccc(Cl)cc4)ncc3c2c1 | 107% (inactive)
71 | CCCc1nnc(SCC(=O)Nc2ccc(C(=O)OCC)cc2)o1 | 116% (inactive)
72 | COc1ccccc1/C=C/C=N/n1c(-c2ccc(Cl)cc2Cl)n[nH]c1=S | 101% (inactive)
73 | COc1cccc(NC(=O)CN(C)C(=O)/C=C/c2cc(OC)ccc2OC)c1 | 91.9% (inactive)
74 | CN=C(c1ccccc1)c1c(C)cccc1C | 103% (inactive)
75 | COc1ccc2[nH]c3c(C)c4cc[n+](C)cc4c(C)c3c2c1 | 115% (inactive)
76 | COc1ccc(NC(=S)N2CCc3cc(OC)c(OC)cc3C2)cc1 | 102% (inactive)
